For part of these data: Results with a measured potency or affinity are listed apart. Calls of active or inactive are those of the source.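 Rule for the calls, unless noted: active = signal rise over 3 SD above mean of control wells given weak agonist, in both repeats and first screen; inactive = the rest.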
Experiments:
[1] = tested on: TRPC4 beta (transient receptor potential cation channel C4), mouse; assay: TRPC4 cation channel opening, retest – cell-based, Fluo4 calcium, HEK293 TRPC4beta/mu-opioid, duplicates, 10 µM, confirmation (AID 2426;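 active = fluorescence ratio normalized to control raised more than 50% in primary screen plus both repeat runs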;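 for activation: percent rise of integrated ratio over buffer wells lacking compound which define 0%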); settings: Fluo4 calcium fluorescence, at 10 µM; stronger effect = higher value
[2] = tested on: transient receptor potential cation channel C4 beta (TRPC4), mouse; assay: TRPC4 cation channel opening, second retest – cell-based, second round, Fluo4, HEK293 TRPC4beta/mu-opioid, 1 µM, confirmation (AID 2461;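 active = primary screen active and over 50% activation in each of two duplicate runs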;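 for activation: 0% = wells without test compound as baseline of integrated fluorescence ratio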); settings: Fluo4 calcium fluorescence, at 1 µM; stronger effect = higher value
[3] = tested on: TRPC4 (transient receptor potential cation channel C4 beta), mouse; assay: potentiation of DAMGO EC20 TRPC4 response – cell-based, second round, Fluo-4, HEK293 TRPC4beta/mu-opioid, 1 µM, confirmation (AID 2554;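 active = primary screen hit whose fluorescence ratio, in both repeats, exceeds the weak agonist control mean by 3 SD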); settings: DAMGO EC20, Fluo-4 calcium flux, at 1 µM; stronger effect = higher value
[4] = tested on: TRPC4 beta (transient receptor potential cation channel C4), mouse; assay: potentiation of DAMGO EC20 TRPC4 response – cell-based, Fluo-4, HEK293 TRPC4beta/mu-opioid, confirmation (AID 2555;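 active = primary screen hit whose calcium fluorescence ratio, in both repeats, exceeds the weak agonist control mean by 3 SD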); settings: DAMGO EC20, Fluo-4 calcium flux, at 10 µM; stronger effect = higher value
[5] = target: Short transient receptor potential channel 4 (Mus musculus) (UniProt Q9QUQ5); assay: blockers of DAMGO-evoked TRPC4 calcium flux – cell-based, Fluo4, HEK293 TRPC4beta/mu-opioid, confirmation (AID 2636;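 active = calcium signal cut by more than 3 SD below the full-agonist control yet still positive, in both repeats and the earlier primary screen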); settings: at 10 µM; stronger effect = higher value
[6] = target: Short transient receptor potential channel 4 (Mus musculus) (UniProt Q9QUQ5); assay: blockers of DAMGO-evoked TRPC4 calcium flux – cell-based, second round, Fluo4, HEK293 TRPC4beta/mu-opioid, 1 µM, confirmation (AID 2637;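 active = calcium signal ratio cut to more than 3 SD under the fully stimulated control mean yet still positive, in both repeats and the primary screen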); settings: at 1 µM; stronger effect = higher value
[7] = target: Short transient receptor potential channel 4 (Mus musculus) (UniProt Q9QUQ5); assay: potentiation of DAMGO-evoked TRPC4 calcium signal – cell-based, HEK293 TRPC4/mu-opioid, Fluo-4 calcium, EC20 DAMGO, dose response (AID 434941;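 active = earlier screen potentiator hit that boosts the TRPC4 ion channel at some dose, with a dose response; inactive = no potentiation, no dose response, or not a prior hit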;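 note: calcium entry triggered by an EC20 dose of DAMGO at the co-expressed mu-opioid receptor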)
[8] = target: Short transient receptor potential channel 4 (Mus musculus) (UniProt Q9QUQ5); assay: block of DAMGO-driven TRPC4 calcium entry – cell-based, HEK293 TRPC4/mu-opioid, Fluo-4 calcium, dose response (AID 434942;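 active = primary screen inhibitor hit that blocks the TRPC4 channel at some tested dose, yielding a dose curve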)
[9] = target: Short transient receptor potential channel 6 (Mus musculus) (UniProt Q61143); assay: TRPC6 blockade by TRPC4 inhibitor hits – cell-based, HEK293, membrane potential dye, duplicate, selectivity assay for TRPC4 inhibitor project, confirmation (AID 434948;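 active = active in primary screen and both duplicates, each dropping signal beyond three positive-control SD with fluorescence still positive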); settings: HEK293 TRPC6, membrane potential dye fluorescence, at 10 µM, stimulated with maximal-effect acetylcholine; stronger effect = higher value
[10] = target: Short transient receptor potential channel 6 (Mus musculus) (UniProt Q61143); assay: TRPC6 opening by TRPC4 activator hits – cell-based, HEK293, membrane potential dye, duplicate, selectivity assay for TRPC4 activator project, confirmation (AID 434950;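 active = membrane potential signal rise above negative control mean plus 3 SD in both duplicates, also active in the earlier TRPC4 screen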;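 for activation: 0% = buffer only wells and 100% = acetylcholine maximal-effect wells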); settings: HEK293 TRPC6, membrane potential fluorescence, at 10 µM; activation: stronger effect = higher value; outcome: activation
[11] = target: Short transient receptor potential channel 6 (Mus musculus) (UniProt Q61143); assay: positive modulators of mouse TRPC6 channel – HEK293 cells, membrane potential dye, duplicate, selectivity assay for TRPC4 potentiator project, confirmation (AID 434952;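 active = compound raising the membrane signal above positive-control mean plus 3 SD in both repeats, and a primary screen hit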); settings: HEK293 TRPC6, membrane potential dye fluorescence, at 10 µM, maximal acetylcholine added after compound; stronger effect = higher value
[12] = target: Short transient receptor potential channel 4 (Mus musculus) (UniProt Q9QUQ5); assay: calcium flux activators in TRPC4/5HT1a cells, counter-screen for TRPC4 activator project, cell-based, second counter screen, HEK293 TRPC4/5HT1a, Fluo-4 (AID 434977;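 active = calcium signal rise above buffer-control mean plus 5 SD in both duplicates, and also a hit in the primary screen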;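 for activation: plate controls were assay buffer for no effect and maximal serotonin response for full effect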); settings: Fluo-4 calcium flux, at 10 µM; stronger effect = higher value
[13] = serotonin-gated TRPC4 signal block – cell-based, second counter screen, HEK293 TRPC4/5HT1a, Fluo-4, counter-screen for TRPC4 inhibitor project, confirmation (AID 434978;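 active = primary screen active whose calcium signal fell more than 3 SD beyond the full-serotonin control mean in both duplicate plates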;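 note: serotonin given first at submaximal then at maximal dose after compound preincubation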); settings: Fluo-4 calcium flux, at 10 µM, serotonin added to trigger calcium flux; stronger effect = higher value
[14] = tested on: TRPC4 (mouse), co-expressed with 5HT1a in HEK293; assay: enhancement of serotonin-evoked TRPC4 response – cell-based, second counter screen, HEK293 TRPC4/5HT1a, Fluo-4, counter-screen for TRPC4 potentiator project, confirmation (AID 434979); settings: Fluo-4 calcium flux, at 10 µM, serotonin added at its EC20 dose; stronger effect = higher value
[15] = nonspecific calcium rise without TRPC4 – cell-based, HEK293 mu-opioid receptor line, counter-screen for TRPC4 activator project, confirmation (AID 449723;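 active = hit in primary screen, with calcium signal over 5 SD above buffer well mean in both duplicates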;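 note: counter screen cells carry the mu-opioid receptor alone and lack TRPC4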); settings: HEK293 mu-opioid cells, Fluo-4 calcium fluorescence, at 10 µM; stronger effect = higher value
[16] = nonspecific potentiation of DAMGO calcium response – cell-based, HEK293 mu-opioid receptor line, counter-screen for TRPC4 allosteric potentiator project, confirmation (AID 449724;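 active = calcium signal rise more than 3 SD above the low-dose agonist control mean, in both duplicate plates and the primary screen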); settings: HEK293 mu-opioid receptor cells, Fluo-4 calcium flux, at 10 µM, compound added before EC20 DAMGO stimulus; stronger effect = higher value

Chain of Short transient receptor potential channel 4 (Mus musculus) (Q9QUQ5 whole entry, looked up): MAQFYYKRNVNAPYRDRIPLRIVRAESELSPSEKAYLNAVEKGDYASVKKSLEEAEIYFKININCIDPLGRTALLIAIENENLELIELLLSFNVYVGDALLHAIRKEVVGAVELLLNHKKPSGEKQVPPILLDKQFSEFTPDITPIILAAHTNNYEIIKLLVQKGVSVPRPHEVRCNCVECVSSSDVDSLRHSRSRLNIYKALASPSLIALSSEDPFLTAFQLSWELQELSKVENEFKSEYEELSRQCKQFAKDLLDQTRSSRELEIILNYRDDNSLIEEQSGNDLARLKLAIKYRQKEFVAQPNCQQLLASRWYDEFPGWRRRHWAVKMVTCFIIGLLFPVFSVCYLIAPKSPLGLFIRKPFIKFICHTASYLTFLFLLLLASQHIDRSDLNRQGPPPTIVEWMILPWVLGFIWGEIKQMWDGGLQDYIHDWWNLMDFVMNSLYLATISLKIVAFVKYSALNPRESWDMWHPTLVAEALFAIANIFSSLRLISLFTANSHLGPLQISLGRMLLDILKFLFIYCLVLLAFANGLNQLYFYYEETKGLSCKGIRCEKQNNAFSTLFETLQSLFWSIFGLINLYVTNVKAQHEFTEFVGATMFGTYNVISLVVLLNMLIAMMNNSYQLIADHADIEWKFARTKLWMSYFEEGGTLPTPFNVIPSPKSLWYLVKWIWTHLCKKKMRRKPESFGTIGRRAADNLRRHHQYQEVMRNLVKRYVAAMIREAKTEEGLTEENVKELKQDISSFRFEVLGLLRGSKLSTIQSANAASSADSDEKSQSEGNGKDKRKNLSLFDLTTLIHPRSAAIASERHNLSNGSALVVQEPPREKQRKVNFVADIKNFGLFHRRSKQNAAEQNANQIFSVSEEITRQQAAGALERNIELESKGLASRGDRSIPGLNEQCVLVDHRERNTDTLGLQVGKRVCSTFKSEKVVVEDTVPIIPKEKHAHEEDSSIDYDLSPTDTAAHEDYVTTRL
Chain of Short transient receptor potential channel 6 (Mus musculus) (Q61143 whole entry, looked up): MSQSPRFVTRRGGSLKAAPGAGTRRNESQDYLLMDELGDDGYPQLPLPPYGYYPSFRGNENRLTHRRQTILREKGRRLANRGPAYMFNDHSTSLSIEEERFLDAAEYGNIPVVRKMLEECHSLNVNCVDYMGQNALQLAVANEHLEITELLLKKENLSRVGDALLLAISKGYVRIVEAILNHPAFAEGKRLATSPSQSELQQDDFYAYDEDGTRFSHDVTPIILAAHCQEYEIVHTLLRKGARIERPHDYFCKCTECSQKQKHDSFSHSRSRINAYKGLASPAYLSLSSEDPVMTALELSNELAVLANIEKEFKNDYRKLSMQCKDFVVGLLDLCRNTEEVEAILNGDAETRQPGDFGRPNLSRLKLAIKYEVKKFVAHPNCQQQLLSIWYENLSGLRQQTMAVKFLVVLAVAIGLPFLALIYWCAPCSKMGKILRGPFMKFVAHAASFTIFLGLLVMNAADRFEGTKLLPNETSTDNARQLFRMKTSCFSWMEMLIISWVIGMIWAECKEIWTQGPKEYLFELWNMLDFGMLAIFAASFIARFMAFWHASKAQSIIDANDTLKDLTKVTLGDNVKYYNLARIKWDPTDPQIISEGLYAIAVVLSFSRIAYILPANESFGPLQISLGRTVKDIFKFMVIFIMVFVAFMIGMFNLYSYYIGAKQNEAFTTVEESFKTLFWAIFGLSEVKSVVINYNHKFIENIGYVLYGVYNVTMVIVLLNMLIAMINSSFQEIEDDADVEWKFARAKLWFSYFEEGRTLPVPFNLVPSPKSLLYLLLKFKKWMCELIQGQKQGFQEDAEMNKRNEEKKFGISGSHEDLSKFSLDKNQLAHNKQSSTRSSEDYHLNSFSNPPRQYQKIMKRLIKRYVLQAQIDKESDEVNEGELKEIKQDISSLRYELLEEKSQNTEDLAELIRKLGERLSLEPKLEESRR

Cc1ccc(C2N(c3ccc(Cl)c(Cl)c3)C(=O)C3CCCN32)o1 (stereo not given)
inactive: outcome [2] | outcome [5] | outcome [6] | outcome [7] | outcome [8] | outcome [9] | outcome [10] | outcome [11] | outcome [13] | outcome [15] | outcome [16]
active: activation [1] 53% | potentiation [3] 9% | potentiation [4] 22% | activation [12] 13.8% | potentiation [14] 20%

COc1ccc(C(=O)NC(=S)NNC(=O)c2c(-c3ccccc3)noc2C)cc1OC
inactive: outcome [1] | outcome [2] | outcome [3] | outcome [4] | outcome [5] | outcome [6] | outcome [7] | outcome [8] | outcome [9] | outcome [11] | outcome [13] | outcome [14] | outcome [15] | outcome [16]
active: activation [10] 39% | activation [12] 24.4%

CN(C)CCCN(C(=O)c1ccc(S(=O)(=O)N2CCCCCC2)cc1)c1nc2ccc(F)cc2s1
active: activation [1] 278% | activation [12] 44.3% | activation [15] 27.1%
inactive: outcome [2] | outcome [3] | outcome [4] | outcome [5] | outcome [6] | outcome [7] | outcome [8] | outcome [9] | outcome [10] | outcome [11] | outcome [13] | outcome [14] | outcome [16]

Cc1cc(NC(=O)c2cnn3cccnc23)nn1CC(=O)Nc1cccnc1
active: potentiation [3] 22% | potentiation [4] 109% | potentiation [14] 72.1%
inactive: outcome [1] | outcome [2] | outcome [5] | outcome [6] | outcome [7] | outcome [8] | outcome [9] | outcome [10] | outcome [11] | outcome [12] | outcome [13] | outcome [15] | outcome [16]

CN(CCc1ccccn1)C(=O)CC1C(=O)NCCN1Cc1ccccc1C(F)(F)F (stereo not given)
inactive: outcome [2] | outcome [3] | outcome [4] | outcome [5] | outcome [6] | outcome [7] | outcome [8] | outcome [9] | outcome [10] | outcome [11] | outcome [13] | outcome [14] | outcome [15] | outcome [16]
active: activation [1] 178% | activation [12] 50.4%

CCCCN(CC)CCNC(=O)c1cc2cc3ccc(Cl)cc3nc2o1
active: activation [1] 67% | potentiation [3] 20% | potentiation [4] 47% | activation [12] 18.8% | potentiation [14] 40.5%
inactive: outcome [2] | outcome [5] | outcome [6] | outcome [7] | outcome [8] | outcome [9] | outcome [10] | outcome [11] | outcome [13] | outcome [15] | outcome [16]

NC(=O)C1CCCN(CC(O)COCc2ccc(Cl)cc2)C1 (stereo not given)
active: activation [1] 140% | activation [2] 133% | activation [10] 31.5% | activation [12] 69.7%
inactive: outcome [3] | outcome [4] | outcome [5] | outcome [6] | outcome [7] | outcome [8] | outcome [9] | outcome [11] | outcome [13] | outcome [14] | outcome [15] | outcome [16]

O=C(NCCc1ccccn1)C(F)(F)C(F)(F)C(F)(F)C(F)(F)C(F)(F)C(F)F
inactive: outcome [2] | outcome [3] | outcome [4] | outcome [5] | outcome [6] | outcome [7] | outcome [8] | outcome [9] | outcome [10] | outcome [11] | outcome [13] | outcome [14] | outcome [15] | outcome [16]
active: activation [1] 178% | activation [12] 46%

Cc1cc(OCCCn2ccnc2)ccc1[N+](=O)[O-]
inactive: outcome [2] | outcome [3] | outcome [4] | outcome [5] | outcome [6] | outcome [7] | outcome [8] | outcome [9] | outcome [10] | outcome [11] | outcome [12] | outcome [13] | outcome [15] | outcome [16]
active: activation [1] 134% | potentiation [14] 18.2%

COc1ccc(C(CCNCc2ccc(N(C)C)cc2)c2ccccc2OC)cc1 (stereo not given)
active: activation [1] 133% | activation [12] 8.8%
inactive: outcome [2] | outcome [3] | outcome [4] | outcome [5] | outcome [6] | outcome [7] | outcome [8] | outcome [9] | outcome [10] | outcome [11] | outcome [13] | outcome [14] | outcome [15] | outcome [16]

Cc1cccc(NC(=S)NCC(c2cccnc2)N(C)C)c1 (stereo not given)
active: activation [1] 87% | activation [2] 115% | activation [10] 33.5%
inactive: outcome [3] | outcome [4] | outcome [5] | outcome [6] | outcome [7] | outcome [8] | outcome [9] | outcome [11] | outcome [12] | outcome [13] | outcome [14] | outcome [15] | outcome [16]

C=CCn1c(CCNC(=O)C(C)(C)C)nc2ccccc21
active: activation [1] 151% | activation [10] 37% | activation [12] 30.7%
inactive: outcome [2] | outcome [3] | outcome [4] | outcome [5] | outcome [6] | outcome [7] | outcome [8] | outcome [9] | outcome [11] | outcome [13] | outcome [14] | outcome [15] | outcome [16]

CCN1CCN(c2ccc(S(=O)(=O)N3CCOCC3)cc2NC(=O)C(C)Oc2cccc(Cl)c2)CC1 (stereo not given)
inactive: outcome [2] | outcome [3] | outcome [4] | outcome [5] | outcome [6] | outcome [7] | outcome [8] | outcome [9] | outcome [11] | outcome [13] | outcome [14] | outcome [15] | outcome [16]
active: activation [1] 83% | activation [10] 38% | activation [12] 11.3%

CN(C)CCN(C(=O)c1cccc2ccccc12)c1nc2cc3c(cc2s1)OCO3
inactive: outcome [1] | outcome [2] | outcome [3] | outcome [4] | outcome [5] | outcome [6] | outcome [7] | outcome [8] | outcome [9] | outcome [10] | outcome [11] | outcome [12] | outcome [13] | outcome [14] | outcome [15] | outcome [16]

CCCCN(CC)CCCNC(=O)Cn1nc(Cc2ccncc2)c2ccccc2c1=O
active: activation [1] 162% | activation [2] 120% | activation [10] 31.5% | activation [12] 53.7%
inactive: outcome [3] | outcome [4] | outcome [5] | outcome [6] | outcome [7] | outcome [8] | outcome [9] | outcome [11] | outcome [13] | outcome [14] | outcome [15] | outcome [16]
